This is part of a sample that, as a whole, favours compounds with a hit. Of some 83,000 tested, about 20% had one in any assay.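 Method: cells in 96-well plates; compound added at one concentration; 48 h incubation; percent growth measured; values under 10 scored active.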 A number with no mark means an inactive call. Calls of active or inactive are those of the source.

The assay concerns MDA-MB-468 breast. The assay can be described thus: NCI-60 one-dose screen, 48 h (100 = growth as untreated, 0 = no growth, -100 = all killed). The conditions noted are these: 10 µM unless noted.
With `O=C1[C@@H]2Cc3c([nH]c4ccccc34)[C@H](c3ccc(Br)cc3)N2C(=O)CN1C1CCN(Cc2c(Cl)cccc2Cl)CC1`, the growth is 95.9%.

As for `NC(=O)N1N=C(c2ccc(Cl)cc2)CC1c1cn(-c2ccccc2)nc1-c1ccc(Cl)cc1` (centres undefined), the growth is 69.1%.

Turning to `CC(C)(O)c1cccc(F)c1`, the growth is 93.8%.

For the molecule `CC(=O)Oc1ccc(O)cc1`, the growth is 95.5%.

On to `O=C(O)c1cn(C2CC2)c2cc(N3CCN(Cc4nc5c(cnn5-c5ccc([N+](=O)[O-])cc5)c(=O)[nH]4)CC3)c(F)cc2c1=O`, for which the growth was 103%.

As for `CCOc1cc(CNc2ccc(N3CCOCC3)c(C(=O)O)c2)ccc1OC`, the growth was 94.7%.

As to `O=C(CSc1nc2ccc([N+](=O)[O-])cc2[nH]1)Nc1ccc(Br)cc1`, the growth was 14.1%.

Turning to `COc1ccc(Oc2c(I)cc(CC(NC(C)=O)C(=O)O)cc2I)cc1` (centres undefined), the growth is 75.8%.

With `CCc1nc(N)nc(N)c1-c1ccc(Cl)cc1`, the growth was 62.5%.

Take `COC(=O)C1=C(C)NC(C)=C(C(=O)OC)C(N2C(=O)CCC2=O)C1` (centres undefined): the growth was 63.4%.

`CCOC(=O)C1=C(N)Oc2c(sc3c(CC)cccc23)C1c1ccc(F)cc1` (centres undefined): the growth is 46.1%.

For `C=C1/C(=C\C=C2/CCC[C@]3(C)[C@@H]([C@H](C)CCCC(C)(C)O)CC[C@@H]23)C[C@@H](OC(=O)CBr)C[C@@H]1O`, the growth was 72.8%.

With `Cc1cscc(C)c1=S`, the growth is 72.3%.

Consider `COc1ccc(/C=C/C(=O)CCC(=O)O)cc1OC`, for which the growth was 113%.

Regarding `O=S(=O)(Nc1cc(Br)c(O)c2ccccc12)c1ccc(F)cc1`, the growth was -48.5% (active).

Turning to `CNc1nc(NC)c2cn[nH]c2n1`, the growth is 94.8%.

`C#CCOC(=O)[C@@H]1CCCN1CC#C`: the growth was 75.4%.

For `CN1CCN(CC(=O)Nc2nc(-c3cccc(NS(=O)(=O)c4cccc5c(N(C)C)cccc45)c3)cs2)CC1`, the growth was 38.7%.

Turning to `Cc1cc(O)ccc1C1=NN(c2ccc(S(C)(=O)=O)cc2)C(=O)CC1`, the growth is 103%.

On to `O=C(O)c1ccccc1C(=O)c1cccc2c(F)cccc12`, for which the growth was 104%.

For `BrCCCOc1ccc(Oc2ccc(OCCCBr)cc2)cc1`, the growth was 97.5%.

Regarding `COc1cccc(-c2cn3nc(-c4cn(C)c5ccccc45)sc3n2)c1`, the growth is 103%.

As to `O=c1nc(-c2ccccc2)c2cc(-c3ccc(N4CCCC4)nc3)ccc2[nH]1`, the growth was 48.4%.

As to `COc1cnc2c(c1)C(=O)c1c-2n(CCCNC(C)C)c(=O)c2cc([N+](=O)[O-])ccc12`, the growth was -55.8% (active).

Consider `Cc1ccc(-c2nc3nc(-c4ccc(Cl)cc4)nc(N4CCCNCC4)c3o2)cc1`, for which the growth is -54.2% (active).

With `O=C(Cc1nc2cc(Cl)c(Cl)cc2nc1CC(=O)c1cccnc1)c1cccnc1`, the growth was 33.8%.

Take `Cn1c(C(=O)c2cccc3ccccc23)nc2ccccc21`: the growth is -1.13% (active).

Take `C#CCC(C(=O)OCC)C(=O)OCC`: the growth is 108%.

As to `O=C(C(=O)c1ccc2c(c1)OCO2)c1ccc2c(c1)OCO2`, the growth is 96.9%.

In the case of `CC(CN1CCN(CC(C)Nc2ccnc3cc(Cl)ccc23)CC1)Nc1ccnc2cc(Cl)ccc12` (centres undefined), the growth was -62.8% (active).

As to `O=[N+]([O-])c1cc(Br)c2cccc3c2c1CC3`, the growth is 97.3%.

For the molecule `Cc1ccc2c3c(c(=O)[nH]c2c1)C1(C(C#N)=C(N)O3)c2cc(Br)ccc2-c2ccc(Br)cc21`, the growth is 6.75% (active).

As to `O=C(O)CCCC(=O)O`, the growth was 94.9%.

As for `COc1ccc(C2CCCCC2=O)cc1` (centres undefined), the growth is 109%.

Regarding `CCNCCNc1c(C)c(-c2ccc(C(F)(F)F)cc2)c(C#N)c2nc3ccccc3n12`, the growth is 56.1%.

With `COc1cccc(-c2nn(C(C)(C)C)cc2-c2ccnc(NCCCNS(=O)(=O)c3cccc4ccccc34)c2)c1`, the growth is 110%.

Turning to `O=C1C(Cl)=C(Cl)C(Cl)(Cl)C(Cl)C1(Cl)Cl` (centres undefined), the growth is 115%.

As to `COC(=O)c1cc2c(=O)[nH]cc3c2c(n1)CCC3`, the growth was 97.7%.

On to `COc1cc(O)c2c(c1)[C@H]1O[C@@H]1C[C@H](O)[C@H](O)C(=O)/C=C\C[C@H](C)OC2=O`, for which the growth is -1.54% (active).

The record behind these values is PubChem BioAssay (NCI).
